Screening results from PubChem.
JMJD2A Tudor: inhibitors of human JMJD2A Tudor domain. O75164. AlphaScreen JMJD2A-Tudor / H3K4me3 peptide binding. Potency, µM (titrated, usually from 114 µM), for inactives: at the highest dose activity change, negative = inhibition, hits mostly inhibitors. 390,000 tested, 4.4% active. AID 504339; further: potency means the concentration at half of the fitted maximal effect; on the % scale 0 is the no-effect control and ±100 the full control effect; nearly all actives have a fitted effect of over 50% in size
PI5P4Ka inh: PI5P4K alpha (human) kinase inhibition; P48426; PI5P4Kalpha enzyme, ADP-Glo luminescence, 60 min; hits give low values; max response, %; 330,000 tested, 1.2% active; AID 652105; active means max response of -50% or lower; inconclusive means between -30% and -50%; inactive means -30% or higher; further: value at the top dose of about 77 µM; on the % scale 0 is the no-effect control and ±100 the full control effect
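Enzyme plus substrate dispensed, test compounds pinned in, then ATP (5 microM final) added. After 60 min at RT, ADP-Glo reagent 1 for 45 min and reagent 2 for 30 min preceded luminescence imaging.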
G9a inh: G9a (human) methyltransferase inhibition | G9a H3K9 monomethylation, AlphaScreen, 2 h | Q96KQ7 | Potency, µM (highest dose often 102 µM), for the others: top-dose activity, negative = inhibition, usual class: inhibitors | 350,000 tested, 8.8% active; further: potency means the concentration at half of the fitted maximal effect; on the % scale 0 is the no-effect control and ±100 the full control effect; nearly all actives have a fitted effect of over 75% in size
Target sequence (Q96KQ7 913-1193 limits assumed): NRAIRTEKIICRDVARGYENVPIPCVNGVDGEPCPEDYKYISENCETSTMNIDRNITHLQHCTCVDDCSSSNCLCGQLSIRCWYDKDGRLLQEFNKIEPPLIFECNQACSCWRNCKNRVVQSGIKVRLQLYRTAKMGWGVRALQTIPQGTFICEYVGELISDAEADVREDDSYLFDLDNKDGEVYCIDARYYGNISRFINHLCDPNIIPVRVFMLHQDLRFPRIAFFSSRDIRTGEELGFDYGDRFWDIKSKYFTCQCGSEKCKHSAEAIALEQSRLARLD
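Methyltransferase reactions run at room temperature for 2 h (20 nM enzyme, 500 nM biotin-H3K9 peptide, 20 uM SAM) after a 15 min compound preincubation; product detected by AlphaScreen beads and anti-H3K9me1 antibody.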
HP1b chromo inh: blocks HP1-beta chromodomain binding to methylated histone tails; 390,000 tested, 0.56% active; P83916; AID 540317; Potency, µM (titrated, usually from 114 µM), inactives show at the top dose activity change, negative = inhibition, usual class: inhibitors; AlphaScreen HP1-beta / biotin-H3K9me3 peptide binding; further: potency means the concentration at half of the fitted maximal effect; nearly all actives have a fitted effect of over 70% in size
Target sequence (P83916 whole entry, looked up): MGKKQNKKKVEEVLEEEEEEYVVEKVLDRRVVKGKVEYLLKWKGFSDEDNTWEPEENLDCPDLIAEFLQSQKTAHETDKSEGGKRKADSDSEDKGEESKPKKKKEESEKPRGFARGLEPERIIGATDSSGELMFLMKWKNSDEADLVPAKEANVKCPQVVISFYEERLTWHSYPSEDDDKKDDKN
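AlphaScreen: HP1-beta (50 nM) preformed 30 min with biotin-H3(1-18)K9me3 peptide (50 nM) in PBS pH 7.4, 0.01% Tween-20. Compound added for 30 min at RT, then streptavidin donor/nickel chelate acceptor beads (10 ug/mL) for 30 min.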
PLK1 PBD inh: PLK1 (human) polo-box domain binding inhibition | P53350 | Plk1 PBD binding of FITC phosphopeptide, fluorescence polarization | Potency, µM, for the others: max response, negative = inhibition, hits mostly inhibitors | 360,000 tested, 2.8% active | AID 720504; further: potency means the concentration at half of the fitted maximal effect; series mostly up to about 57 µM; on the % scale 0 is the no-effect control and ±100 the full control effect; nearly all actives have a fitted effect of over 65% in size
BAZ2B inh: inhibitors of human BAZ2B bromodomain. Q9UIF8. AlphaScreen BAZ2B-H3K14Ac peptide displacement. Potency, µM (highest dose often 114 µM), inactives show at the top dose activity change, negative = inhibition, most hits filed as inhibitors. 360,000 tested, 4.4% active. AID 504333; further: potency means the concentration at half of the fitted maximal effect; on the % scale 0 is the no-effect control and ±100 the full control effect; nearly all actives have a fitted effect of over 60% in size
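BAZ2B 50 nM plus b-H3(5-23)K14Ac 50 nM, PBS pH 7.4/0.01% Tween-20, 30 min RT; compound added (max 110 uM), 30 min RT; streptavidin donor/Ni-chelate acceptor beads 10 ug/mL final, 20 min dark; AlphaScreen read.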
An asterisk follows results filed as active; ? = inconclusive; / = no result shown; [ ] = another dose, or the depositor's remark. Shown are actives, neighbours in structure and some others; about 12% of the full set was active somewhere. Unless noted, the call rests on the fitted dose curve; in most records, active means well fitted curve in the direction sought with a large enough effect; inconclusive means small, poorly fitted or top-dose-only effect, or another doubt; inactive means no such curve, though single readings can be large; an effect the other way counts as inactive or inconclusive.

SMILES	JMJD2A Tudor	PI5P4Ka inh	G9a inh	HP1b chromo inh	PLK1 PBD inh	BAZ2B inh
CCOC(=O)c1sc2nc3n(c(=O)c2c1C)CCC(C)CC3 (stereo not drawn)	-13%	/	10µM*	-10%	30µM*	11%
CCN(CC)C(=O)C1CCCN(Cc2ccc(OC)c(C)c2)C1 (stereo not drawn)	0.89µM*	-27	-49%[12.7 µM]	?	-5%	?
CC(=O)Oc1ccc(/C=C2/SC(=S)N(Cc3ccccc3)C2=O)cc1	?	2	?	?	-4%	3.5µM*
Nc1ccc2oc(-c3ccccc3Cl)cc(=O)c2c1O	?	-4	71µM*	3%	0%	?
CC(=O)/C=C/c1ccc(C)o1	4%	1	?	11%	-18%	-5%
CC1CCC(C(C)C)C(OCC(O)CN2CCCC(C)C2)C1 (stereo not drawn)	-3%	4	-11%	26%	-22%	-15%
O=C(NCCc1ccc(Cl)cc1)c1cnc2sc(N3CCCCC3)nn2c1=O	-5%	/	7%[59 µM]	20%	/	-2%
CN(C)c1ncc2nc(-c3cccs3)c(=O)n(-c3ccccc3)c2n1	/	/	6%[0.501 µM]	/	/	/
O=[N+]([O-])c1cccc(S(=O)(=O)Nc2nc3ccccc3nc2Nc2cccc(S(=O)(=O)N3CCCCC3)c2)c1	45µM*	?	40µM*	-11%	24µM*	?
COc1ccc(C(C#N)CC(=O)c2ccc(OCc3ccccc3)c(OC)c2)cc1OC (stereo not drawn)	/	6	/	/	4%	/
CCOC(=O)c1ccc(-c2ccc(CO)o2)cc1	-31%	-2	45µM*	-3%	-19%	0%[57.1 µM]
O=S(=O)(Cc1ccccc1)NCc1ccccn1	3.5µM*	/	?	8%	-5%	-12%
Oc1ccc(-c2csc(-c3ccccc3)n2)cc1O	40µM*	/	?	?	-1%	56µM*
CCCn1c(SCC(=O)c2ccc(CC)cc2)n[nH]c1=O	-6%	2	/	42%	8.4µM*	4%
Cc1ccc(S(=O)(=O)Nc2nc(-c3ccc(F)cc3)cs2)cc1	-34%	-1	50µM*	-15%	?	?
C#CC(C)(O)C1CC(CC(=O)O)C1(C)C (stereo not drawn)	-3%	6	/	24%	-2%	/
CC(C)(C)n1nnnc1C(CCc1ccccc1)N1CCN(C/C=C/c2ccccc2)CC1 (stereo not drawn)	/	9	/	/	-6%	/
CCOc1ccccc1-n1ccnc(NCc2ccc(F)cc2)c1=O	-25%	/	-39%[59 µM]	-9%	/	-38%
Cc1occc1C(=O)N/N=C/c1c(O)ccc2ccccc12	-18%	-1	44%	38%	-7%	19%
Cc1ccccc1-c1noc(CCC(=O)Nc2cccc(C)c2C)n1	-12%	/	-7%[59 µM]	21%	/	-8%
Cc1ccc(C(NC(=O)C2CCN(CCOc3ccccc3)CC2)c2ccccn2)cc1 (stereo not drawn)	/	6	/	/	-4%	/
CCCCN(C(=O)C1CCC(CNS(=O)(=O)c2cccc3nsnc23)CC1)c1ccccc1 (stereo not drawn)	?	/	?	-1%	/	-33%
COc1cccc(Nc2nnc(SCc3nc4ccccc4s3)s2)c1	-27%	-19	10µM*	13%	2%	-31%
CC(C)N(C(=O)[C@H]1C[C@H](CC(=O)NCc2ccco2)C(=O)N2CCc3c([nH]c4cc(-c5ccco5)ccc34)[C@]12C)C(C)C	56µM*	-20	/	?	-26%	/
CN(C)C(=S)Nc1ccc2c(c1)OCO2	-3%	-15	8.9µM*	-35%	6.7µM*	-22%
SMILES	JMJD2A Tudor	PI5P4Ka inh	G9a inh	HP1b chromo inh	PLK1 PBD inh	BAZ2B inh
Cn1nc(-c2ccc(Cl)cc2)c2cc(C(=O)NCCN3CCOCC3)sc21	-18%	6	71µM*	16%	-7%	9%
O=[N+]([O-])c1cc(-c2cnc3ccccc3n2)ccc1Oc1ccc(Cl)cc1	-33%	-8	14µM*	10%	-11%	?
Cc1cc(C)c(NC(=O)C2CC(=O)N(c3ccc4c(c3)OCCO4)C2)c(C)c1 (stereo not drawn)	?	-8	-14%	6%	-10%	-18%
CCn1cc(C(=O)NCc2ccccn2)c(=O)c2cc(F)c(N3CCN(C)CC3)cc21	-10%	-3	0.45µM*	23%	-7%	-1%
O=C(c1[nH]c(C(F)(F)F)nc1-c1ccccc1)N1CCN(C/C=C/c2ccccc2)CC1	/	-1	/	/	-4%	/
COc1cc([N+](=O)[O-])cc(/C=N/NC(=O)Cn2nc(C)cc2C)c1O	79µM*	-11	-14%	23%	-3%	71µM*
CC(=O)c1ccc(-n2nnnc2SCC(=O)NC2CCCCC2)cc1	-8%	-2	35µM*	-13%	?	-3%
COc1ccc(-c2nc3sc(CCNC(=O)c4ccccc4C)c(C)n3n2)cc1	-26%	/	?	10%	/	-3%
CCNc1ccc(C(=O)OCC(=O)N2CCCC2)cc1[N+](=O)[O-]	?	-10	5%	-10%	27µM*	5%
Cc1cnc(CN2CCCC(C(=O)c3ccc4c5c(cccc35)CC4)C2)[nH]1 (stereo not drawn)	50µM*	-7	?	?	-10%	?
CCOC(=O)Nc1ccc2c(c1)Nc1ccccc1S2	40µM*	/	8.9µM*	-42%	-3%	28µM*
Cc1ccc(S(=O)(=O)N2CCc3cc(C(=O)NCCc4ccccc4)ccc32)cc1	-10%	/	-1%[59 µM]	11%	/	-4%
Cc1ccc(NCC(=O)N/N=C/c2ccc(C(=O)O)cc2)cc1	-7%[11.4 µM]	1	-23%	35%	-7%	-13%
C=CCn1c(=N)n(CC(=O)c2ccc(Cl)cc2)c2ccccc21	0%	-7	-4%	44%	0%	2%
CCOC(=O)C1=C[C@@H](C(C)(C)C)N(S(=O)(=O)c2ccc(C)cc2)[C@H]1c1ccc(C)cc1	/	5	/	/	-6%	/
COc1cc(/C=C/c2cccc[n+]2C)ccc1OCC(=O)Nc1ccccc1	-10%	0	45µM*	9%	-3%	-15%
CCOC(=O)c1ccc(-n2c(CN3CCC(C(N)=O)CC3)nc3ccc([N+](=O)[O-])cc3c2=O)cc1	-28%	-28	?	15%	-26%	/
COc1ccc(C2NC(=O)NC3=C2CCc2ccccc23)cc1 (stereo not drawn)	-6%	7	?	-1%	?	-4%
Fc1ccc(NCc2ccccc2-c2nnc(-c3ccccc3Cl)o2)cc1	-13%	/	6%[59 µM]	15%	/	2%
COc1ccc(C2C(C(=O)Nc3ccccc3OC)=C(C)Nc3c(C(=O)Nc4ccccc4)cnn32)c(OC)c1 (stereo not drawn)	-23%	/	-23%[59 µM]	22%	/	-2%[57.1 µM]
Cc1ccc(C2CC(c3ccco3)n3ncnc3N2)cc1 (stereo not drawn)	-28%	-2	?	40%	?	1%
CCOc1ccc(S(=O)(=O)NC(C)C(=O)NC2CCCC2)cc1 (stereo not drawn)	-14%	14	12%	16%	-13%	2%
CN(CC(=O)NCc1ccco1)CC(=O)Nc1c(Cl)cccc1Cl	-7%	-3	4%[59 µM]	33%	-16%	10%
Cn1cccc1Cc1nnc(SCC(N)=O)n1CCc1ccccc1	-20%	-6	45µM*	36%	-9%	-26%
C/C(=N\NS(=O)(=O)c1ccc([N+](=O)[O-])cc1)c1ccc2c(c1)OCO2	-24%	0	-49%	5%	-19%	-33%
